Experimental data as given in PubChem BioAssay AID1347416 (National Center for Advancing Translational Sciences (NCATS), 2020).
Hit rate of the full screen: of about 4,100 compounds, about 1,600 (39%) were called active. Not shown: some 25% with an inconclusive outcome. The call rests on the fitted dose curve; in most records, active means well fitted inhibition curve with a large enough effect; inconclusive means small, poorly fitted or top-dose-only effect; inactive means no such curve, though single readings can be large or run the other way. Some of the results follow.

Assay: qHTS Validation assay for Inhibitors of Plasmodium falciparum Dd2 growth in vitro; further: nearly all actives have a fitted effect of over 70% in size
Details: P. falciparum Dd2 in RBCs, SYBR Green growth, 72 h; series mostly up to 28.7 µM
Outline: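 P. falciparum Dd2-infected red blood cells (2.5% hematocrit, 0.3% parasitemia) grown 72 h at 37 °C under 5% O2 with compounds in a titration, 29 uM to 0.5 nM final. Growth read as SYBR Green-1 fluorescence after ~16 h lysis; artesunate 300 nM as positive control.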
Potency means the concentration at half of the fitted maximal effect.

Potency, active:
O=C(CCS(=O)(=O)c1cc(Br)cc2c1N(C(=O)C1CC1)CC2)Nc1ccc(Br)cc1F 3.35 µM
Nc1nc(-c2ccccn2)nc(N)c1Cc1ccc(Cl)cc1Cl 7.5 µM
CCOC(=O)c1sc2nc3c(SCCC#N)cc(C(=O)c4cc(F)ccc4O)cn3c(=O)c2c1C 1.68 µM
O=c1cc(-c2ccccc2)c2ccc3c(c2o1)CN(Cc1ccccc1)CO3 2.66 µM
CN1CCN(c2nc(Nc3ccc(O)cc3)nc3ccccc23)CC1 4.22 µM
COc1ccc(CNCC(O)(c2ccc(Cl)cc2)c2ccc(Cl)cc2)cc1 1.5 µM
COc1ccc(OC)c(-n2c(-c3cccc(O)c3)n[nH]c2=S)c1 4.22 µM
O=C(NC1=C(Nc2ccc(F)cc2)C(=O)c2ccccc2C1=O)c1ccc(Cl)cc1 0.842 µM
COc1cc(NC(=O)CSc2nc(-c3ccccc3)no2)cc(OC)c1 2.37 µM
CCN1CCN(C(=O)c2ccc3c(c2)N(Cc2ccccc2F)C(=O)c2ccccc2S3=O)CC1 (stereo not drawn) 0.842 µM
Cc1ccc(S(=O)(=O)N[C@@H]2CN(C)C[C@H]2CN(C)C)cc1F 15 µM
N#Cc1c2c(c(NCc3ccco3)n3c1nc1ccccc13)CCC2 2.37 µM
CC(=O)Nc1ccc(CN2CC(N(C)c3ccccc3C)C2)cc1 12.2 µM
CCN(CC)CCCC(C)Nc1cc(/C=C/c2ccccc2Cl)nc2cc(Cl)ccc12 (stereo not drawn) 0.842 µM
CCc1c(C)[nH]c2ccccc2c1=O 10.6 µM
Cc1cnc(C2CCC2)n1C1CCCN(C(=O)CCCc2ccccc2)C1 (stereo not drawn) 15 µM
CC(=O)Nc1cccc(C(=O)N2CCC3(CC2)N=C(c2ccc(C)cc2)NO3)c1 0.842 µM
O=C1c2ccccc2C2=Nc3ccccc3SC(c3ccc(Cl)cc3)C12 (stereo not drawn) 2.66 µM
COCCOc1cc(-c2noc([C@@H]3CCCN3CC3CC3)n2)ccn1 15.3 µM
CCOc1ccc(-c2cc3nc(C4CCN(C(=O)OC(C)(C)C)CC4)c(C(=O)Nc4ccc(C(=O)OC)cc4)cn3n2)cc1 4.73 µM
CCCCCCCn1c(NC(=O)CC)nc2ccccc21 16.8 µM
COc1ccc(C)cc1-n1c(-c2ccc(Cl)cc2)cc2c1CC(C)(C)CC2=O 2.99 µM
Clc1ccc2c(N3CCCC3)ccnc2c1 3.76 µM
CC1CCCCN1CCCNC(=O)c1ccc2c(c1)sc1nc(-c3ccc(F)cc3)cn12 (stereo not drawn) 1.88 µM
CCCCN(CC)CCNC(=O)c1cc2c(-c3ccc(Cl)cc3)nn(C)c2s1 0.668 µM
COc1ccc2nc(C)cc(Nc3ccc(Cl)c(Cl)c3)c2c1 2.66 µM
CCC(C)c1ccc(N(C(=O)c2ccco2)C(C(=O)NC2CCCC2)c2cccnc2)cc1 (stereo not drawn) 6.68 µM
CC1CCc2cc(F)ccc2N1C(=O)CSc1nnc2c(n1)[nH]c1ccccc12 (stereo not drawn) 7.5 µM
CCc1nn2cc(C(=O)c3cc(C)ccc3O)cnc2c1-c1ccc(F)cc1 9.44 µM
COc1ccc(NC(=O)c2c(C)oc3ccc(O)c(CN4CCCC(C)C4)c23)cc1Cl (stereo not drawn) 0.944 µM
Cc1ccc(O)c(CN2CCCC(c3nc(CC(C)C)no3)C2)c1 (stereo not drawn) 9.44 µM
O=C(NCc1ccco1)c1cc(-c2ccncc2)nc2ccccc12 5.96 µM
CCOC(=O)COn1c(-n2nc(C)cc2C)nc2ccccc2c1=O 9.44 µM
COCc1ccc2c(c1)c(OC(C)(C)C(=O)N1CCN(CCO)CC1)nn2Cc1ccccc1 9.44 µM
N#CC1CCN(C(=O)c2nc(-c3cccc(C(F)(F)F)c3)c3cnccn23)CC1 16.8 µM
CCN1CCN(Cc2c(O)ccc3c(=O)c(Oc4ccccc4C(C)C)c(C(F)(F)F)oc23)CC1 0.596 µM
COc1ccc(C2c3[nH]c4ccccc4c3C[C@H]3C(=O)N(C4CCN(Cc5ccccc5)CC4)CC(=O)N23)c(OC)c1 (stereo partly drawn) 2.37 µM
Cc1ccc2oc(=O)n(CCOc3ccccc3C)c2c1 4.73 µM
CCN(CCCNC(=O)c1nn(-c2ccc(OC)c(Cl)c2)c(=O)c2c1c1ccccc1n2C)c1cccc(C)c1 15 µM
COc1cccc(Nc2ccc3c(n2)C(C)(C(=O)NCC2CC2)CN(C)C3)c1 (stereo not drawn) 12.2 µM
CC(C)Cn1c(-c2ccco2)nc2c(c(=O)c3ccccc3n2C)c1=O 9.44 µM
Cc1ccccc1OCC(O)CN(Cc1ccccc1O)C1CCCCC1 (stereo not drawn) 0.119 µM
COc1ccc(N2CCN(C(c3cc4ccc(C)cc4[nH]c3=O)c3nnnn3C3CCCC3)CC2)cc1 (stereo not drawn) 6.68 µM
Cc1ccc(NC(=O)N2CCC(N3C(=O)C4(CCCCC4)C3c3ccncc3)CC2)cc1C (stereo not drawn) 7.5 µM
O=C(Nc1ccc(C2=NCCN2)cc1)c1ccc(C(=O)Nc2ccc(C3=NCCN3)cc2)c([N+](=O)[O-])c1 0.237 µM

Potency, inactive:
COc1ccc(-c2cc3c(=O)n(CCNC(=O)c4ccc(OC)c(OC)c4)ccn3n2)cc1
CC(=O)N1CCCC(c2nn(C)c(=O)n2C2CCCC2)C1 (stereo not drawn)
COc1ccc(-c2ncc3c(n2)OCCN(Cc2ccccc2)C3=O)cc1
Cc1cccc(CNC(=O)Cn2nc(C)c3nn(-c4ccc(Cl)cc4)c(C)c3c2=O)c1
OC1CCN(c2cc(N3CCOC(c4ccc(F)cc4)C3)ncn2)CC1 (stereo not drawn)
COc1cc2c(cc1CNc1ncncn1)CCC2
CCc1noc(-c2cccn3c(CNC(=O)COc4ccc(F)cc4)nnc23)n1
O=C(c1ccccc1F)N1CCCCCC1c1nnc(-c2ccccc2)o1 (stereo not drawn)
Cc1cn2nc(C(=O)N3CCC(C(=O)NCCc4ccccc4)CC3)cc2c(=O)[nH]1
CCC(=O)N1CCCCCCNC(=O)[C@@H]2C[C@@H](C(=O)N3CCN(c4ccccn4)CC3)C[C@@H]21
CCOC(=O)c1c(C)[nH]c(C)c1S(=O)(=O)N1CCCC(C(=O)N2CCN(c3cc(C)ccc3C)CC2)C1 (stereo not drawn)
Cc1ccc(CC(=O)NCc2nnc3c(-c4nc(C(C)C)no4)cccn23)cc1
COc1ccc(Cn2c(C3CCN(C(=O)Cc4ccc(F)cc4)CC3)n[nH]c2=O)cc1
CCn1ncc(N2CCC(NC(=O)COc3ccc(F)cc3)CC2)cc1=O
CCCn1ccc2sc(C)c(C(=O)O)c2c1=O
CN(Cc1cc(-c2cccnc2)no1)C(=O)C1COc2ccccc2C1 (stereo not drawn)
CN1c2cc(C(=O)NCc3nc4ccccc4n3C)ccc2C(=O)N2CCCCCC21 (stereo not drawn)
Cc1cn2nc(C(=O)NCc3ccccc3Cl)cc2c(=O)[nH]1
CC(C)(C)C(=O)NC(=S)Nc1ccccc1N1CCCC1
CN(C)c1ccc(C(=O)NCc2nnc3cc(-c4nc(C5CC5)no4)ccn23)cc1
Cc1ccc(CN2CCc3oc(C)c(C(=O)N(C)CC(=O)N4CCCC4)c3C2)cc1
O=C(Cn1c(-c2ccccc2)noc1=O)NCc1ccccc1
COc1ccccc1C(=O)N[C@H]1[C@H](O)[C@H](O)C[C@@H]1c1cccnc1
Cc1nc(-c2ccccc2OC2CN(S(=O)(=O)Cc3ccccc3F)C2)no1
c1csc(-c2nc3nccc(-c4cc5ccccc5o4)n3n2)c1
CC(C)N(C)Cc1nnnn1CC(=O)N1CCC(O)(c2cccnc2)CC1
COc1ccccc1Cn1cc(C(=O)c2ccc(C)cc2)c(=O)c2cc(C)ccc21
Cc1noc(C2CC3(CCN(C(=O)c4cccn4C)CC3)CN2C)n1 (stereo not drawn)
CCSc1nc(CC(=O)NCc2ccc(S(N)(=O)=O)cc2)cs1
O=C(CCCc1ccccc1)N1CCC[C@H]1c1nc(-c2ccccc2)no1
Cc1cccc(OCC(=O)NC2CCN(C(=O)c3cc4c(=O)[nH]c(C)cn4n3)CC2)c1
CCOc1ccc(C2Cn3nnc(-c4nc(-c5ccsc5)no4)c3CO2)cc1 (stereo not drawn)
O=c1c2cc3c(nc2ncn1Cc1ccccc1F)CCCC3
Cc1nn(C)cc1CN1CCC(O)(c2ccccc2)[C@H](N2CCCC2)C1 (stereo partly drawn)
OC(Cc1ccncc1)(c1ccccc1)c1ccccc1
COCC(=O)Nc1ccc2c(c1)OCC(=O)N2Cc1ccc(C)cc1
CC(=O)Nc1ccc(CN2CC(Oc3ccc(F)c(C)c3)C2)cc1
Cc1cccc(-c2cc(C3CCN(C(=O)Nc4ccccc4Cl)CC3)[nH]n2)c1
COc1ccc(C(=O)N[C@@H]2CCC[C@@H]2C(=O)N2CCN(C(=O)c3ccco3)CC2)cn1
Cc1cccnc1NC(=O)COc1ccc2oc3c(c2c1)CCCC3
Cc1ccc(C(=O)N2CCN(c3nnc4c(Cl)cccn34)CC2)cc1F
O=C(COC(=O)c1cccc(Br)c1)NCCNC(=O)COC(=O)c1cccc(Br)c1
COc1cccc(NC(=O)CSc2nc(=O)[nH]c3c2CCCC3)c1
Cc1ccsc1C(=O)N1CCC(n2cc(-c3nc(C(C)C)no3)nn2)CC1
CN1CCNc2nc(COc3ccc(Oc4ccccc4)cc3)n(Cc3ccccc3)c2C1=O
COc1nccnc1NC1CCN(C(=O)Cc2ccccc2)CC1
COCCNC(=O)C[C@@H]1C[C@H]2O[C@H](CN)[C@@H](O)[C@H]2O1
NC(=O)CN1C(=O)CO[C@H]2CN(Cc3ccc4c(c3)OCO4)C[C@H]21
